PubChem BioAssay (Tox21)
Records with an inconclusive call do not appear. Calls of active or inactive are those of the source. Unless noted, calls come from the whole dose curve; as a rule, active = well fitted curve in the direction sought with a large enough effect in the repeat runs; inconclusive = weak or mixed curves; inactive = no such curve, though single readings can be large; an effect the other way counts as inactive or inconclusive.

How the values were obtained:
[1] = qHTS assay to test for compound auto fluorescence at 535 nm (green) in HEK293 cells (AID 720680)
[2] = qHTS assay to test for compound auto fluorescence at 460 nm (blue) in HEK293 cell free culture (AID 720681)
Summary of the method: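 Compounds were added to cell-free DMEM with 10% FBS and fluorescence read directly. The blue channel used 405 nm excitation and 460 nm emission, with triamterene as the reference fluorophore.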

[3] = qHTS assay to test for compound auto fluorescence at 535 nm (green) in HEK293 cell free culture (AID 720682)
Summary of the method: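 Measurement is a direct plate read of green fluorescence (485 nm in, 535 nm out) after compound addition to serum-supplemented DMEM lacking cells, with fluorescein used to express intensities.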

[4] = qHTS assay to test for compound auto fluorescence at 590 nm (red) in HEK293 cell free culture (AID 720683)
Summary of the method: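 Cell-free wells of DMEM with 10% FBS received compound, and intrinsic fluorescence was read at excitation/emission 540/590 nm. Values expressed as equivalence to Rose Bengal sodium.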

[5] = qHTS assay to test for compound auto fluorescence at 590 nm (red) in HepG2 cell free culture (AID 720684)
Summary of the method: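 Auto fluorescence equivalency versus Rose Bengal sodium, red channel Ex/Em 540/590 nm; compounds in cell-free MEM/10% FBS; DMSO vehicle control.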

[6] = qHTS assay to test for compound auto fluorescence at 460 nm (blue) in HepG2 cell free culture (AID 720685)
Summary of the method: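 Cell-free plates of MEM plus 10% FBS received 23 nL compound or DMSO vehicle; blue-channel (405/460 nm) intensity scored against triamterene as reference fluorophore.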

[7] = qHTS assay to test for compound auto fluorescence at 535 nm (green) in HepG2 cell free culture (AID 720686)
[8] = qHTS assay to test for compound auto fluorescence at 460 nm (blue) in HepG2 cells (AID 720687)
Summary of the method: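 HepG2 cells in MEM with 10% FBS, attached overnight at 37 C, were exposed to compound or DMSO for 1 hr at 37 C, 5% CO2. Blue fluorescence was read at 405/460 nm, with triamterene as reference fluorophore.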

[9] = biological target: Glucocorticoid receptor (Homo sapiens) (UniProt P04150); assay: qHTS assay to identify small molecule agonists of the glucocorticoid receptor (GR) signaling pathway (AID 720691; active = well fitted activation curve with a large enough effect in the signal ratio in the repeat runs, not every such curve was filed as active; the % refers to the signal ratio)
Glucocorticoid receptor (Homo sapiens), sequence (P04150 whole entry, looked up): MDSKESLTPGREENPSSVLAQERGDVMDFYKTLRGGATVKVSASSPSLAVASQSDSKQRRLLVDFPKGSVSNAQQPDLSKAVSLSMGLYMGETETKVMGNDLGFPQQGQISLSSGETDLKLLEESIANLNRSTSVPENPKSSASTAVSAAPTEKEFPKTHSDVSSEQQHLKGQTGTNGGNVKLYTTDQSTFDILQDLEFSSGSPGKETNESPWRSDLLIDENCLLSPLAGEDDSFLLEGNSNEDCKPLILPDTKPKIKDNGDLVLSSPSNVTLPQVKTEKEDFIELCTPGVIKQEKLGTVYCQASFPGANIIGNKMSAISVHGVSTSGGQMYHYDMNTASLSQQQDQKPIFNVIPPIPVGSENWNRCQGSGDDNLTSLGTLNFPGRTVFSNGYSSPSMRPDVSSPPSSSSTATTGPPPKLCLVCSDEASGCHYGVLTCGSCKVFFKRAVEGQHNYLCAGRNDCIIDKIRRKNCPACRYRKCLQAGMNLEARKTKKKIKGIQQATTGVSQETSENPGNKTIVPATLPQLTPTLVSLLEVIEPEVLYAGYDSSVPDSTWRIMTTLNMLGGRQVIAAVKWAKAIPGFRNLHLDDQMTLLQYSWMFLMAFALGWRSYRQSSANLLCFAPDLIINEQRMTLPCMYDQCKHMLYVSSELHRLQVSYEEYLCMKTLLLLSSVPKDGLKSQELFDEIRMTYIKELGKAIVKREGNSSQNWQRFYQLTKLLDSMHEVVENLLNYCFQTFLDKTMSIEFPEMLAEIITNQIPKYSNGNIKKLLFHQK
Summary of the method: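 Agonist-mode qHTS in HeLa cells stably expressing a glucocorticoid-response-element beta-lactamase reporter. Fluorescence intensity read with FRET substrate (2 h, room temperature) after 18 h compound treatment at 37 C.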

[10] = biological target: Glucocorticoid receptor (Homo sapiens) (UniProt P04150); assay: qHTS assay to identify small molecule antagonists of the glucocorticoid receptor (GR) signaling pathway (AID 720692; active = well fitted inhibition curve with a large enough effect in the signal ratio in the repeat runs, not every such curve was filed as active; the % refers to the signal ratio)
Summary of the method: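 Inhibition of dexamethasone-driven (5 nM final) beta-lactamase expression was measured in GRE-reporter HeLa cells over 18 h at 37C. Fluorescence was read after 2 h with the B/G FRET substrate at room temperature.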

[11] = qHTS assay to identify small molecule antagonists of the glucocorticoid receptor (GR) signaling pathway - cell viability counter screen (AID 720693); note: nearly all actives have a fitted effect of over 55% in size
[12] = qHTS assay for identifying genotoxic compounds that show differential cytotoxicity against isogenic chicken DT40 cell lines with known DNA damage response pathways - wild type cell line (AID 743012); note: nearly all actives have a fitted effect of over 60% in size; note: potency is the fitted concentration of half-maximal effect
Summary of the method: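 Viability by ATP luminescence (CellTiter-Glo, 30 min RT) after 40 h compound treatment at 37 C/5% CO2, using 300 parental DNA repair-proficient DT40 cells per well.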

[13] = qHTS assay for identifying genotoxic compounds that show differential cytotoxicity against isogenic chicken DT40 cell lines with known DNA damage response pathways - Rev3 mutant cell line (AID 743014); note: nearly all actives have a fitted effect of over 55% in size
[14] = qHTS assay for identifying genotoxic compounds that show differential cytotoxicity against isogenic chicken DT40 cell lines with known DNA damage response pathways - Rad54/Ku70 mutant cell line (AID 743015); note: nearly all actives have a fitted effect of over 60% in size; note: potency is the fitted concentration of half-maximal effect
[15] = qHTS assay to identify small molecule antagonists of the androgen receptor (AR) signaling pathway - cell viability counter screen (AID 743033; note: nearly all actives have a fitted effect of over 45% in size)
[16] = biological target: Androgen receptor (Homo sapiens) (UniProt P10275); assay: qHTS assay to identify small molecule antagonists of the androgen receptor (AR) signaling pathway (AID 743035; active = well fitted inhibition curve with a large enough effect in the signal ratio in the repeat runs, not every such curve was filed as active; the % refers to the signal ratio)
Androgen receptor (Homo sapiens), sequence (P10275 whole entry, looked up): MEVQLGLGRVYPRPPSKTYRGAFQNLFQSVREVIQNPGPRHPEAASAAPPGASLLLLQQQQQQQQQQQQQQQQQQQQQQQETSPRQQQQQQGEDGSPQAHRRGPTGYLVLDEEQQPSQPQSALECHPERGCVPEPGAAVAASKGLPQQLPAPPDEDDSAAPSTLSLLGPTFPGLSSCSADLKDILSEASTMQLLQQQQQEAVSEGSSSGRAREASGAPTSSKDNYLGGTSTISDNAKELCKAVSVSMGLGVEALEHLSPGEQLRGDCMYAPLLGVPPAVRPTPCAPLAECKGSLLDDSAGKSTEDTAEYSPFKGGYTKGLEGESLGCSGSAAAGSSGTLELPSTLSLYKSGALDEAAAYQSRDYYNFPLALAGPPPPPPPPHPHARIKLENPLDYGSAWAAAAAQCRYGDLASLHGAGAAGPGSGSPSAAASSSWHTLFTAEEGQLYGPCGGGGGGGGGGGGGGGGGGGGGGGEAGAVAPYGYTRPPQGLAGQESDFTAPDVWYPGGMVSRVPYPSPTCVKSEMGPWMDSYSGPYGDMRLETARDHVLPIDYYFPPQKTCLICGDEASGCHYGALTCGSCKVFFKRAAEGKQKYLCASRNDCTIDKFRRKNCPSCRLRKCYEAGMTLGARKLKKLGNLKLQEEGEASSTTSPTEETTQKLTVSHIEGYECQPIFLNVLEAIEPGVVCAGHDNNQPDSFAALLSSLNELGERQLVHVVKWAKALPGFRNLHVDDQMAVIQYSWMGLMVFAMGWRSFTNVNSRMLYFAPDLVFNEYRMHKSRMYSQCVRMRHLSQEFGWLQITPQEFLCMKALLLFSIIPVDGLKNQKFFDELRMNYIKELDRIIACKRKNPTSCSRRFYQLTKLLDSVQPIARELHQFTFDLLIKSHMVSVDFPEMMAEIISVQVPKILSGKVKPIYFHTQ
Summary of the method: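 Antagonist mode: AR-bla HEK293 cells co-treated with test compounds and agonist R1881 for 16 h at 37C, 5% CO2. Beta-lactamase activity read as FRET fluorescence after 2 h room-temperature substrate loading.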

[17] = qHTS assay to identify small molecule antagonists of the androgen receptor (AR) signaling pathway using the MDA cell line - cell viability counter screen (AID 743041; note: nearly all actives have a fitted effect of over 45% in size)
Summary of the method: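 Compound exposure lasted 16 h at 37C in MDA-kb2 AR-luc cells stimulated with R1881. Protease-based CellTiter-Fluor reagent was applied for the final 30 min and fluorescence measured.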

[18] = biological target: Androgen receptor (Homo sapiens) (UniProt P10275); assay: qHTS assay to identify small molecule antagonists of the androgen receptor (AR) signaling pathway using the MDA cell line (AID 743042; note: nearly all actives have a fitted effect of over 55% in size)
Summary of the method: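 MDA-kb2 breast carcinoma cells carrying MMTV-luciferase (AR/GR responsive) were co-treated with compounds and the agonist R1881 for 16 h at 37C. Inhibition read as ONE-Glo luminescence; CellTiter-Fluor fluorescence measured in parallel for cytotoxicity.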

[19] = biological target: Androgen receptor (Homo sapiens) (UniProt P10275); assay: qHTS assay to identify small molecule agonists of the androgen receptor (AR) signaling pathway using the MDA cell line (AID 743040; note: nearly all actives have a fitted effect of over 20% in size)
Summary of the method: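 Testing was done with the MDA-kb2 AR-luc line, a human breast carcinoma stably transfected with MMTV-luciferase containing AR and GR response elements. Cells were exposed 16 h at 37C before ONE-Glo luminescence detection.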

[20] = biological target: Androgen receptor (Homo sapiens) (UniProt P10275); assay: qHTS assay to identify small molecule agonists of the androgen receptor (AR) signaling pathway (AID 743036; active = well fitted activation curve with a large enough effect in the signal ratio in the repeat runs, with a control signal flat, not every such curve was filed as active; the % refers to the signal ratio)
Summary of the method: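 Beta-lactamase under UAS control, stably integrated in HEK293 GripTite cells, reports receptor activation. After 16 h compound treatment, cells received FRET substrate for 2 h at room temperature before fluorescence reading.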
% is set by controls: 0 for no effect and ±100 for the full control effect.

O=C(Cl)c1ccc([N+](=O)[O-])cc1
inactive: outcome [1] | Potency [2] | outcome [3] | outcome [4] | outcome [5] | Potency [6] | outcome [7] | Potency [8] | Potency [9] | Potency [10] | Potency [11] | Potency [12] | Potency [13] | Potency [14] | Potency [15] | Potency [16] | Potency [17] | Potency [18]

CCOC(=O)CC(C)C
inactive: outcome [1] | Potency [2] | outcome [3] | outcome [4] | outcome [5] | Potency [6] | outcome [7] | Potency [8] | Potency [9] | Potency [10] | Potency [11] | Potency [12] | Potency [13] | Potency [14] | Potency [15] | Potency [17]

Cn1c(N)nc2nc[nH]c2c1=O
inactive: outcome [1] | Potency [2] | outcome [3] | outcome [4] | outcome [5] | Potency [6] | outcome [7] | Potency [8] | Potency [9] | Potency [10] | Potency [11] | Potency [13] | Potency [15] | Potency [17]

Cc1occc1S
inactive: outcome [1] | Potency [2] | outcome [3] | outcome [4] | outcome [5] | Potency [6] | outcome [7] | Potency [8] | Potency [9] | Potency [10] | Potency [11] | Potency [15] | Potency [17]
active: Potency [12] 54.5 µM

Cn1sccc1=O
inactive: outcome [1] | Potency [2] | outcome [3] | outcome [4] | outcome [5] | Potency [6] | outcome [7] | Potency [8] | Potency [17]
active: Potency [12] 2.43 µM | Potency [14] 4.86 µM

CN(C)CC[C@@H](c1ccc(Br)cc1)c1ccccn1
inactive: outcome [1] | Potency [2] | outcome [3] | outcome [4] | outcome [5] | Potency [6] | outcome [7] | Potency [8] | Potency [11] | Potency [15] | Potency [17]

O=C(O)c1cccc(N(Cc2cccnc2)c2ccc(OC(F)F)c(OC(F)F)c2)c1
inactive: outcome [1] | Potency [2] | outcome [3] | outcome [4] | outcome [5] | Potency [6] | outcome [7] | Potency [8] | Potency [11] | Potency [15] | Potency [19] | Potency [17]

CCCCOc1cc(C(=O)OCCN(CC)CC)ccc1N
active: Potency [12] 10.1 µM | Potency [14] 8.04 µM
inactive: fluorescence, % of fluorescein [1] 0.0482% [at 18.6 µM] | fluorescence, % of fluorescent control [2] -0.116% [at 18.6 µM] | activity change [3] -0.0782% [at 18.6 µM] | fluorescence, % of fluorescent control [4] -0.0563% [at 18.6 µM] | fluorescence, % of Rose Bengal [5] 0.59% [at 18.6 µM] | fluorescence, % of fluorescent control [6] 0.0523% [at 18.6 µM] | fluorescence, % of fluorescein control [7] 0.0068% [at 18.6 µM] | fluorescence, % of fluorescent control [8] -0.135% [at 18.6 µM] | Potency [10] | Potency [15] | Potency [17]

Cc1ccc2c(ccc3ccccc32)c1
inactive: outcome [1] | Potency [2] | outcome [3] | outcome [4] | outcome [5] | Potency [6] | outcome [7] | Potency [8] | Potency [11] | Potency [12] | Potency [13] | Potency [14] | Potency [15] | Potency [17]

N#CCCNCCC#N
inactive: outcome [1] | Potency [2] | outcome [3] | outcome [4] | outcome [5] | Potency [6] | outcome [7] | Potency [8] | Potency [11] | Potency [12] | Potency [13] | Potency [14] | Potency [15] | Potency [17]

NC(N)=N/N=C/c1c(Cl)cccc1Cl
inactive: outcome [1] | Potency [2] | outcome [3] | outcome [4] | outcome [5] | Potency [6] | outcome [7] | Potency [8] | Potency [11] | Potency [19]
active: Potency [12] 11.9 µM | Potency [14] 21.1 µM

Oc1ccc(Cc2ccccc2)cc1
inactive: outcome [1] | Potency [2] | outcome [3] | outcome [4] | outcome [5] | Potency [6] | outcome [7] | Potency [8] | Potency [9] | Potency [12] | Potency [17]

C=C(C)C(=O)OC(C)C
inactive: outcome [1] | Potency [2] | outcome [3] | outcome [4] | outcome [5] | Potency [6] | outcome [7] | Potency [8] | Potency [11] | Potency [12] | Potency [13] | Potency [14] | Potency [15] | Potency [16] | outcome [20] | Potency [19] | Potency [17] | Potency [18]

CC(C(=O)O)c1ccc(-c2ccccc2)c(F)c1 (stereo unspecified)
inactive: outcome [1] | Potency [2] | outcome [3] | outcome [4] | outcome [5] | Potency [6] | outcome [7] | Potency [8] | Potency [10] | Potency [11] | Potency [12] | Potency [13] | Potency [14] | Potency [15] | Potency [17]

CC(=O)CC(=O)c1ccccc1
inactive: outcome [1] | Potency [2] | outcome [3] | outcome [4] | outcome [5] | Potency [6] | outcome [7] | Potency [9] | Potency [11] | Potency [12] | Potency [13] | Potency [14] | Potency [15] | Potency [17]

CCN(CC)CCOc1ccc2c(c1)C(=O)c1cc(OCCN(CC)CC)ccc1-2
active: Potency [12] 5.31 µM | Potency [14] 5.96 µM
inactive: outcome [1] | Potency [2] | outcome [3] | outcome [4] | outcome [5] | Potency [6] | outcome [7] | Potency [8] | Potency [11] | Potency [15] | Potency [17]

O=c1[nH]cnc2ccccc12
inactive: outcome [1] | Potency [2] | outcome [3] | outcome [4] | outcome [5] | Potency [6] | outcome [7] | Potency [8] | Potency [9] | Potency [15] | Potency [17]

CCN(CC)C(C)=O
inactive: outcome [1] | Potency [2] | outcome [3] | outcome [4] | outcome [5] | Potency [6] | outcome [7] | Potency [8] | Potency [11] | Potency [12] | Potency [13] | Potency [14] | Potency [15] | Potency [17]

CCCCCc1ccc(N)cc1
inactive: outcome [1] | Potency [2] | outcome [3] | outcome [4] | outcome [5] | Potency [6] | outcome [7] | Potency [8] | Potency [11] | Potency [12] | Potency [15]
